Reference: PubChem BioAssay (EPA / NIEHS)
Results filed as inconclusive are left out. Where a structure was tested more than once in an assay, its records may differ in their call. The source made the active and inactive calls. Rule for the calls, unless noted: active = hit-call score of the fitted dose curve at least 0.9, where 1 is the maximum; inactive = score below 0.9.

How the values were obtained:
[1] = TOX21_p53_BLA_p4_viability: Viability Assessment in the Tox21 HCT-116 p53 Agonism Beta-lactamase Assay, Phase 4 (AID 2283597; active = hit-call score of the fitted dose curve at least 0.9, where 1 is the maximum;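 note: hits lower the luminescence signal meaning cytotoxicity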)
Method in brief: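 Cells plated, 5 h pre-incubation; DMSO compounds pinned (217-fold dilution); 16 h, 37C/5% CO2; CCF4-AM 2 h RT; CellTiter-Glo 30 min RT; luminescence read.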

[2] = TOX21_p53_BLA_p5_viability: Viability Assessment in the Tox21 HCT-116 p53 Agonism Beta-lactamase Assay, Phase 5 (AID 2283600; active = hit-call score of the fitted dose curve at least 0.9, where 1 is the maximum)
Method in brief: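 4000 cells/well; 5 h pre-incubation; DMSO compounds pin-transferred, 217-fold dilution; 16 h, 37C/5% CO2; CCF4-AM 2 h RT; CellTiter-Glo 30 min RT; luminescence.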

[3] = CCTE_Shafer_MEA_acute_firing_rate_mean: CCTE's Neural Acute Assay for Mean Firing Rate, Shafer Lab (AID 2284009);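 note: analyzed for loss of signal so actives lower firing rate relative to DMSO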
Method in brief: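 Rat primary cortical neurons on 48-well MEA plates, dosed at 0.03-40 uM on DIV 13 or 15; 40 min spontaneous activity recorded at 37 C before and after compound. Spike rate per electrode averaged per well, expressed as percent change from baseline.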

[4] = CCTE_Harrill_HTTr_CellCount_MCF7: CCTE's Cell Proliferation Assessment for the High-Throughput Transcriptomics (HTTr) Platform, Harrill Lab (AID 2284012; active = hit-call score of the fitted dose curve at least 0.9, where 1 is the maximum;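 note: cells exposed to compound for six hours; intended direction is loss of nuclei count meaning fewer cells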)
Method in brief: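 MCF-7 cells were exposed for 6 h to an eight-point dilution series; Hoechst-labeled nuclei were counted by high content imaging. Curves were fitted bidirectionally against DMSO as negative control and baseline, with signal loss indicating reduced cell count.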

[5] = CCTE_Shafer_MEA_acute_burst_number: CCTE's Neural Acute Assay for Single-Electrode Bursts, Shafer Lab (AID 2284013)
Method in brief: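 Primary rat cortical neurons on 16-electrode MEA wells, treated on DIV 13 or 15 with compound at 0.03-40 uM. Single-electrode burst count from 40-min recordings at 37 C before and after exposure; percent change from baseline per well, DMSO negative control.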

[6] = CCTE_Shafer_MEA_acute_burst_duration_mean: CCTE's Neural Acute Assay for Mean Burst Duration, Shafer Lab (AID 2284014);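 note: hits are decreases in mean burst duration relative to DMSO controls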
Method in brief: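 Rat primary cortical neurons on 48-well MEA, treated at DIV 13 or 15 with 0.03-40 uM in at least 3 wells. Value is percent change in mean burst duration, comparing 40 min recordings at 37 C before and during exposure.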

[7] = CCTE_Shafer_MEA_acute_interburst_interval_mean: CCTE's Neural Acute Assay for Mean Interburst Interval, Shafer Lab (AID 2284016);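 note: percent change of mean interburst interval versus each well's own pre-dose baseline; curves fitted for decrease in interburst interval relative to DMSO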
Method in brief: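 MEA recording of spontaneous network bursting in primary rat cortical cultures; mean interburst interval was compared before and after a 40-min compound exposure (0.03-40 uM) and expressed as percent change, relative to DMSO.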

[8] = CCTE_Shafer_MEA_acute_burst_percentage_mean: CCTE's Neural Acute Assay for Percentage of Spikes in a Burst, Shafer Lab (AID 2284017)
Method in brief: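 Compounds were tested at 0.03-40 uM on primary rat cortical neuron networks grown over microelectrodes, with at least three wells per compound. Spontaneous firing was recorded for 40 min before and 40 min after dosing, and the change in burst percentage was computed per well.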

[9] = CCTE_Shafer_MEA_acute_burst_percentage_std: CCTE's Neural Acute Assay for Standard Deviation of Burst Percentage, Shafer Lab (AID 2284018);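 note: fitted in the negative direction so actives lower burst percentage SD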
Method in brief: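 Rat primary cortical neurons on 48-well MEAs, DIV 13 or 15, 37 C. 40-min baseline then 40-min recording with compound (0.03-40 uM); well-level SD of per-electrode burst spike percentage, expressed as percent change from baseline.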

[10] = CCTE_Shafer_MEA_acute_per_network_burst_spike_number_mean: CCTE's Neural Acute Assay for Average Number of Spikes in a Network Burst, Shafer Lab (AID 2284019)
Method in brief: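 Rat primary cortical neurons on 48-well MEA at DIV 13 or 15, 37 C; compounds 0.03-40 uM, at least three wells each. 40-min baseline then 40-min exposure recording; percent change in mean spikes per network burst.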

[11] = CCTE_Shafer_MEA_acute_per_network_burst_spike_number_std: CCTE's Neural Acute Assay for Standard Deviation of Number of Spikes in a Network Burst, Shafer Lab (AID 2284020);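 note: fitted for decrease in spike-number SD versus DMSO so actives lower it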
Method in brief: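 Rat primary cortical neurons on 48-well MEA (16 electrodes/well), treated DIV 13 or 15 at 0.03-40 uM, ≥3 wells per compound. 40 min recordings at 37 C before and after dosing; value is percent change in network-burst spike-number SD, negative direction vs DMSO.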

[12] = CCTE_Shafer_MEA_acute_network_burst_percentage: CCTE's Neural Acute Assay for Percentage of Network Bursts, Shafer Lab (AID 2284022);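 note: curves fitted for loss so actives lower network burst percentage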
Method in brief: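 Readout is the fraction of spikes falling in network bursts, expressed as per-well percent change from a 40-min pre-exposure baseline. Primary rat cortical neurons on MEA were exposed to 0.03-40 uM compound on DIV 13 or 15 and recorded for 40 min at 37 C.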

[13] = CCTE_Shafer_MEA_acute_cross_correlation_area: CCTE's Neural Acute Assay for Area of Cross Correlation, Shafer Lab (AID 2284024);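 note: area under pooled inter-electrode spike cross-correlation near zero lag as percent change from own baseline; curves fitted for loss of cross-correlation area so actives lower synchrony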
Method in brief: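 Plates equilibrated 20 min at 37 C, then 40 min baseline was recorded, compound was added (0.03-40 uM), and a further 40 min was recorded. Wells needed ≥10 active electrodes (≥5 spikes/min) on exposure day.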

[14] = CCTE_Shafer_MEA_acute_cross_correlation_HWHM: CCTE's Neural Acute Assay for Cross Correlation at Half Width at Half Maximum, Shafer Lab (AID 2284026);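 note: percent change per well from pre-dose baseline in spike cross-correlogram half width; hits are a decrease in cross-correlogram half width relative to DMSO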
Method in brief: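 Rat cortical neuron cultures on microelectrode arrays were equilibrated 20 min at 37 C, recorded 40 min at baseline, then 40 min after compound addition (0.03-40 uM, ≥3 wells). Spikes were detected at 8x rms noise after 300-5000 Hz band-pass filtering.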

[15] = CCTE_Shafer_MEA_acute_synchrony_index: CCTE's Neural Acute Assay for Synchrony, Shafer Lab (AID 2284027);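 note: network synchrony index of spontaneous spiking in primary rat cortical neurons on MEAs; fitted for loss of signal so actives lower synchrony relative to DMSO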
Method in brief: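 Primary rat cortical neurons on 16-electrode MEA wells were recorded 40 min at baseline (DIV 13 or 15) and 40 min after compound (0.03-40 uM) at 37 C. Synchrony index (0-1) expressed as percent change from baseline, versus DMSO.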

[16] = CCTE_Shafer_MEA_dev_firing_rate_mean: CCTE's Neural Network Formation Assay for Mean Firing Rate, Shafer Lab (AID 2284031);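 note: curve fitted for loss of firing so AC50 reflects decreased mean firing rate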
Method in brief: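 Primary rat cortical neurons on 48-well, 16-electrode MEAs (PEI-coated, laminin at plating), exposed from day 0 with compound renewed at DIV 5 and 9. Spikes recorded DIV 5, 7, 9, 12; well-mean firing rate collapsed to trapezoidal AUC, loss-of-signal vs DMSO.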

[17] = CCTE_Shafer_MEA_dev_per_burst_spike_percent: CCTE's Neural Network Formation Assay for Percent of Spikes in a Burst, Shafer Lab (AID 2284032);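 note: fitted as a decrease in burst spike percentage below DMSO baseline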
Method in brief: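 Rat primary cortical neurons on 16-electrode MEA wells, dosed from plating day 0 for 12 days with renewal on DIV 5 and 9; spikes-in-bursts percentage averaged over bursting electrodes, collapsed as AUC across days 5, 7, 9, 12; loss direction versus DMSO.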

[18] = CCTE_Shafer_MEA_dev_active_electrodes_number: CCTE's Neural Network Formation Assay for Number of Active Electrodes, Shafer Lab (AID 2284040; active = hit-call score of the fitted dose curve at least 0.9, where 1 is the maximum;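 note: potency for loss of active electrodes versus DMSO so lower counts are hits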)
Method in brief: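 Rat cortical primary cultures, 1.5 x 10^5 cells/well, PEI-coated MEA, laminin drop. Continuous exposure DIV 0–12; full media/compound change DIV 5, 9. Readout: electrodes with mean firing ≥5 spikes/min; AUC across days; loss vs DMSO.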

[19] = CCTE_Shafer_MEA_dev_burst_rate: CCTE's Neural Network Formation Assay for Burst Rate, Shafer Lab (AID 2284042);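 note: potency for loss of burst rate below DMSO control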
Method in brief: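 Developmental network assay measuring how 12-day exposure of rat cortical neuron cultures alters bursting on extracellular MEA recordings. Values are AUC of well-mean burst rate across four recording days, relative to DMSO vehicle.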

[20] = CCTE_Shafer_MEA_dev_bursting_electrodes_number: CCTE's Neural Network Formation Assay for Number of Bursting Electrodes, Shafer Lab (AID 2284043; active = hit-call score of the fitted dose curve at least 0.9, where 1 is the maximum;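 note: potency is for loss of bursting electrodes relative to DMSO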)
Method in brief: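 Primary rat cortical neurons plated on 16-electrode MEA wells, exposed from day 0 with compound renewed at DIV 5 and 9. Electrodes bursting ≥1 burst per 2 min counted on days 5, 7, 9 and 12; trapezoidal AUC across days, fitted for loss versus DMSO.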

[21] = CCTE_Shafer_MEA_dev_per_burst_interspike_interval: CCTE's Neural Network Formation Assay for Burst Interspike Interval, Shafer Lab (AID 2284044);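 note: mean spike spacing inside bursts as AUC over recordings on days 5 7 9 12; potency for a decrease of within-burst interspike interval below DMSO level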
Method in brief: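 Neurons from rat cortex plated onto PEI-coated MEA wells with laminin […] at 1.5 x 10^5 cells/well, then treated from day 0. Media and compound fully replaced on DIV 5 and 9. Extracellular spontaneous firing recorded four times; interspike interval per burst summarised as AUC.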

Measured: AC50

[Cd+2].[Cl-].[Cl-]
inactive: [1] | [2] | [3] | [4] | [5] | [6] | [7] | [8] | [9] | [10] | [11] | [12] | [13] | [14] | [15]
active: [2] 76200 nM | [16] 331 nM | [17] 436 nM | [18] 315 nM | [19] 461 nM | [20] 302 nM | [21] 630 nM
